Shown are actives, neighbours in structure and some others; about 2.5% of the full set was active somewhere.
Cruzain Triton – inhibitors of Trypanosoma cruzi cruzain with detergent; P25779; purified cruzain, Z-FR-AMC fluorescence, 0.01% Triton; Potency, µM, without a hit: max response, negative = inhibition, most hits filed as inhibitors; hit rate 0.43% among 200,000; AID 1478;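 also: plate controls were neutral wells for no effect and buffer without enzyme for full effect; nearly all actives have a fitted effect of over 40% in size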
Target sequence (P25779 123-467 limits assumed): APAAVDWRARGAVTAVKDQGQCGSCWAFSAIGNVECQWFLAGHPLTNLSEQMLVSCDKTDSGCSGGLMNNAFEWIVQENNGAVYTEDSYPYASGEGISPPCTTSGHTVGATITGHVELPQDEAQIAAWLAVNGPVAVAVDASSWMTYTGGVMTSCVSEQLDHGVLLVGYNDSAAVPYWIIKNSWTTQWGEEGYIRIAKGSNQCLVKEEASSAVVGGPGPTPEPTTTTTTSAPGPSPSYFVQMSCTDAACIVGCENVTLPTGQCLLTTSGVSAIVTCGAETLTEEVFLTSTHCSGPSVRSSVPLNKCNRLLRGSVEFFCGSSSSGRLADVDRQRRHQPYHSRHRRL
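Detergent-containing run (0.01% Triton X-100) in acetate buffer pH 5.5 with 5 mM DTT: enzyme at 1.5 nM final, 15 min compound preincubation at room temperature, then 2 uM Z-FR-AMC substrate. Activity taken as 60 s fluorescence increase at 360/450 nm.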
Cruzain inh noDet – blocks cruzain activity in detergent-free assay | Potency, µM, inactives show max response, negative = inhibition, most hits filed as inhibitors | hit rate 2.3% among 200,000 | purified cruzain, Z-FR-AMC fluorescence, no detergent | P25779;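 also: plate controls were enzyme without inhibitor for no effect and buffer without enzyme for full effect; nearly all actives have a fitted effect of over 40% in size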
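Detergent-free condition (0.00005% Triton X-100) in acetate buffer pH 5.5 with DTT. 1.5 nM enzyme and compound were pre-mixed 15 min, then 2 uM Z-FR-AMC substrate added; reaction progress from fluorescence change between first and third reads (60 s).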
Starred values were filed as active, the others as inactive; ? = inconclusive; ! = repeats disagree. Calls follow the shape of the dose curve; as a rule, active = well fitted curve in the direction sought with a large enough effect; inconclusive = small, poorly fitted or top-dose-only effect, or another doubt; inactive = no such curve, though single readings can be large; an effect the other way counts as inactive or inconclusive. Potency is read from the fitted curve at half-maximal effect.

SMILES	Cruzain Triton	Cruzain inh noDet
O=C(NCCc1nc2ccccc2[nH]1)c1ccc(F)cc1	?	1.26µM*
Cc1onc(-c2c(F)cccc2Cl)c1C(=O)Nc1sc2c(c1C#N)CCC(C(C)(C)C)C2 (configuration not stated)	-4.3%	10µM*
COc1ccccc1C(=O)Nc1cc2ccccc2oc1=O	20.2%	3.1%
CCc1nn(-c2ccccc2)c2nc(-c3cccc(OC)c3)c3cc(OC)c(OC)cc3c12	2.3%	3.9%
O=C(NC1CCCCC1)c1ccccc1NC(=S)NC(=O)C1CCC1	1.9%	-11.5%
CC1=NCCc2c1[nH]c1cc(O)ccc21	28.2µM*!	12.6µM*!
Cc1ccc([N+](=O)[O-])cc1NC(=O)c1ccc(-c2ccccc2)cc1	3.0%	12.6µM*
Cc1cc(C(=O)CSc2nn(-c3ccccc3)c(=S)s2)c(C)n1Cc1ccco1	-3.1%	25.1µM*
CCN(c1ccc(C)cc1C)S(=O)(=O)c1nnc(NC(=O)CC(C)C)s1	-4.6%	7.8%
CC(=O)c1c(C)[nH]c(C(=O)COC(=O)CNS(=O)(=O)c2ccccc2)c1C	-16.9%	-24.3%
O=C(Nc1c(Cl)cccc1Cl)c1ccc(-c2ccccc2)cc1	0.6%	-8.6%
Nc1cc(OC(=O)c2ccco2)nn1S(=O)(=O)c1ccc(F)cc1	25.1µM*	20µM*
CC(=O)N=c1sc2ccccc2n1C	-0.1%	-4.2%
C=C(C)Cn1c(=O)c2c(nc3n2CCN3c2ccc(F)cc2)n(C)c1=O	-4.1%	5.8%
CNC(=O)C1CCC(Cn2c(=O)c3sccc3n(CC(=O)N3CCCC3)c2=O)CC1 (configuration not stated)	-0.1%	-2.1%
Cc1ccc(-c2nc3c4ccccc4n(Cc4cccc(Cl)c4)c(=O)n3n2)cc1	-0.3%	-7.6%
Cc1c(-c2nc(-c3ccc4c(c3)[nH]c(=O)n4C)no2)cccc1[N+](=O)[O-]	-1.1%	-4.0%
Cc1cc(C)n2nc(-c3cccnc3)nc2n1	3.2%	5.4%
O=C(O)CCCC[C@@H]1CCSS1	-5.8%	1.3%
O=C(/C=C/c1ccccc1)Nc1ncn[nH]1	4.6%	2.0%
CSc1nnc2c3cc(C)ccc3n(Cc3ccccc3)c2n1	?	25.1µM*
O=C(Nc1cc(Cl)cc(Cl)c1)c1ccc(F)c(S(=O)(=O)N2CCCC2)c1	-2.6%	25.1µM*
COC(=O)c1ccc(NC(=O)CSc2nnc(COc3c(C)cccc3C)o2)cc1	4.9%	25.1µM*
CCOC(=O)Cc1csc(N/N=C/c2ccccc2)n1	-7.1%	0.7%
COc1ccc(CCNC(=O)CCS(=O)(=O)c2cc3c(cc2Cl)NC(=O)CO3)cc1OC	-2.7%	8.9%
SMILES	Cruzain Triton	Cruzain inh noDet
CCCCCCCCCCOCCC(=O)O	4.0%	-0.2%
COc1ccc(OC)c(NC(=O)CSc2ncc3c(n2)-c2ccccc2N(C)S3(=O)=O)c1	0.4%	-18.4%
COc1cc(Cl)c(C)cc1NC(=O)Cn1cc(S(=O)(=O)N2CCN(c3ccccc3F)CC2)c2ccccc2c1=O	-2.7%	-25.7%
O=C(Nc1ccc(Cl)cc1)[C@@H]1[C@@H]2C(=O)N(c3ccc4ccccc4c3)C(=O)[C@@H]2[C@H]2C=CC=NN21	-7.2%	15.8µM*
COc1ccccc1N1CCN(S(=O)(=O)c2ccc(F)c(C(=O)Nc3ccc(Cl)cc3C(F)(F)F)c2)CC1	0.5%	?
COc1ccc(N2CCC(CNC(=O)Nc3cccc(OC)c3)C2)cc1 (configuration not stated)	0.3%	?
CC1=C(c2ccc(C)c(C)c2)S(=O)(=O)N(Cc2ccc(C(=O)NCc3cccc(C)c3)cc2)C1=O	-3.2%	-14.2%
O=C(NC(=S)Nc1nc2ccccc2s1)c1cccs1	-8.9%	-26.0%
COc1ccc(/C=C2/SC(=O)N(CC(O)Cn3c4ccccc4c4ccccc43)C2=O)cc1 (configuration not stated)	-4.5%	10µM*
COc1ccccc1Nc1nn2c(=O)c3ccc(C(=O)NCCc4ccccc4)cc3nc2s1	-2.8%	-20.5%
Cc1ccc(CCNC(=O)c2ccc3c(=O)n(-c4ccc(C)cc4)c(=O)[nH]c3c2)cc1	1.4%	2.8%
CC[C@H](C)[C@H](NC(=O)[C@H](Cc1ccc(O)cc1)NC(=O)[C@@H](N)C(C)C)C(=O)N[C@@H](Cc1cnc[nH]1)C(=O)N1CCC[C@H]1C(=O)N[C@@H](Cc1ccccc1)C(=O)O	14.1µM*	15.8µM*
COc1ccc2c(=O)c3c(=O)n(Cc4ccco4)c(C(C)C)nc3oc2c1	?	31.6µM*
CCOC(=O)c1ccc2c(c1)N(Cc1ccc(F)cc1Cl)C(=O)c1ccccc1S2(=O)=O	1.5%	10µM*
Cc1cc(C)nc(SCc2cc(=O)c(OC(=O)c3ccco3)co2)n1	25.1µM*	?
O=C1C=CC2(OCCCO2)C(Br)=C1CO	1.8%	7.6%
OCCCNC(=S)Nc1ccc2nc(-c3ccccn3)c(-c3ccccn3)nc2c1	-3.9%	-13.4%
Cc1ccc(CCNC(=O)CCSCc2ccc(Cl)cc2)cc1	1.1%	0.1%
COc1ccc(CCNC(=O)c2ccc3nc(-c4ccco4)c(-c4ccco4)nc3c2)cc1OC	14.1µM*	-5.8%
O=C(NCCCO)Nc1ccc2nc(-c3ccco3)c(-c3ccco3)nc2c1	12.6µM*	7.94µM*
CCN(CC)C(=O)Cn1c(=O)n(-c2ccc(C)c(C)c2)c(=O)c2c3c(sc21)CCCCC3	-1.5%	1.2%
CC1O[C@@H](O[C@H]2C(Oc3cc(O)c4c(c3)OC(c3ccc(O)cc3)CC4=O)OC(CO)C(O)C2O)C(O)C(O)C1O (some centres not stated)	-2.6%	-12.2%
O=C(Nc1ccc2c(c1)CCC2)c1cc(S(=O)(=O)N2CCN(c3ccccc3)CC2)ccc1Cl	0.6%	3.98µM*
COc1ccc2c(=O)c3c(=O)n(Cc4ccco4)c(-c4ccc(C)cc4)nc3oc2c1	-6.4%	-22.8%
COC(=O)c1ccc(Cn2c(SCc3cccc(C)c3)nc3ccncc32)cc1	-8.9%	?
SMILES	Cruzain Triton	Cruzain inh noDet
O=C(Nc1cccc(Cl)c1N1CCCC1)c1cccc(-c2cc3ccccc3oc2=O)c1	-0.3%	10µM*
CC(=O)Oc1ccc(C(=O)[C@H]2[C@H]3C(=O)N(c4cccc5ccccc45)C(=O)[C@H]3[C@@H]3C=CC=NN32)cc1	-5.5%	23.0%
NC(=O)c1ccc(NC(=O)COC(=O)c2c3c(nc4ccccc24)/C(=C\c2cccs2)CCC3)cc1	-2.2%	?
COc1ccc2c(c1)Cc1sc(NC(=O)c3cccc(Cl)c3)nc1-2	-0.3%	9.0%
COC(=O)C1CN(C#N)N(c2ccc(Cl)cc2)C12c1ccccc1-c1ccccc12 (configuration not stated)	-9.2%	25.1µM*
Cc1ccc2c(c1)c(N=NC(N)=S)c(O)n2Cc1ccccc1	?	2.51µM*
COC(=O)[C@@H]1C=C[C@H](C)[C@H](CCOc2ccccc2)O1	0.6%	-1.9%
Cc1cc(C)c(-c2csc(Cc3nc(-c4cc5ccccc5oc4=O)cs3)n2)cc1C	-1.8%	10µM*
COc1cccc([C@@H]2Oc3ccc(Br)cc3C(=O)[C@H]2OC(=O)NCc2ccco2)c1	-2.2%	-9.1%
O=C(NC1CCCC1)c1ccc2nc[nH]c2c1	1.1%	-5.2%
Cc1ccc2nc(NC(=O)c3ccc(-c4nc5ccccc5s4)s3)sc2c1	-19.6%	3.98µM*
Cc1ccc([N+](=O)[O-])cc1NC(=O)c1ccc(C(C)(C)C)cc1	-1.2%	-1.7%
Cc1ccc(C)c(CN2C(=O)c3ccccc3S(=O)(=O)c3ccc(C(=O)N4CCCC4)cc32)c1	-2.0%	?
CC(=O)Nc1nnc(SCC(=O)c2ccc3c(c2)Cc2ccccc2-3)s1	-0.1%	11.7%
CC(C)(C)c1ccc(C(=O)Nc2nnc(Cc3c[nH]c4ccccc34)s2)cc1	5.5%	?
CC(C)Cc1ccc(C(C)C(=O)Nc2nccs2)cc1 (configuration not stated)	-4.5%	25.1µM*
CC(=O)c1ccc(NC(=O)CN2C(=O)/C(=C/C=C/c3ccccc3)SC2=S)cc1	-8.1%	10µM*
CCOC(=O)c1c(C)n(Cc2ccco2)c2ccc(OC)cc12	-17.7%	9.4%
COc1ccc(CN=Cc2[nH]c3ccc(Br)c(Cl)c3c2O)cc1	-14.6%	25.1µM*
CC(CNC(=O)c1ccc(CSc2nc3ccncc3n2Cc2cccc(F)c2)cc1)c1ccccc1 (configuration not stated)	-5.6%	3.6%
COc1ccc2c(c1)-c1nc(NC(=O)c3ccc(C)cc3)sc1CC2	-4.1%	?

High-throughput results deposited in PubChem BioAssay by National Center for Advancing Translational Sciences (NCATS).
